# Source: PubChem
# This is a sample that favours compounds with a hit; in the whole collection about 2.2% have one here.
# KKLEB cytotox = counter-screen for CF NF-kB inhibitors: cytotoxicity. KKLEB CF airway cells viability, ATPlite luminescence, overnight; active compounds read low; cells stimulated with P. aeruginosa culture filtrate. activity change (cytotoxicity), % at 5 µM. hit rate 0.36% among 360,000;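 active = corrected activity change at or below -50% at 5 µM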
# C8 TRAIL sens = caspase-8 TRAIL sensitization; NB7+C8 cells + TRAIL, ATPlite viability luminescence; inhibition (viability loss, TRAIL sensitization), % at 10 µM; hit rate 1% among 360,000; AID 624354;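 active = compounds causing at least 50% loss of cell viability in the single-dose screen, relative to plate controls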
# HIF-2a block = HIF-2a inhibition; hit rate 0.72% among 360,000; inhibition, % at 18.8 µM; 786-0 RCC cells HIF-2a reporter, luciferase luminescence, overnight; AID 624352;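 active = inhibition of the luminescence signal of 40% or more relative to plate controls, in a single-dose primary screen at 18.75 µM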
# PPC-1+TRAIL kill = PPC-1 cancer cell killing with TRAIL present; PPC-1 cells + TRAIL, ATPLite viability luminescence; hit rate 0.41% among 220,000; cell killing (% activity), % at 4 µM or 5 µM; AID 1443;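 active = cell killing above 50% in the first pass at 4 µM, then a duplicate retest at 5 µM averaging 50% or more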;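 also: plate controls were cells with TRAIL plus DMSO for no effect and medium-only wells lacking cells for full effect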
# iPSC survival up = enhancers of human iPSC single-cell survival; hiPSC single-cell survival, ATPlite luminescence; 100% = ROCK inhibitor wells, 0% = DMSO; survival enhancement, % at 20 µM; hit rate 0.044% among 360,000; AID 602274; in the data active = survival enhancement above about 18%;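 also: cells exposed to compounds for 16 hours before the ATP read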
# CF NFkB block = cystic fibrosis NF-kB activation inhibition; KKLEB NF-kB-GFP reporter, PAF-induced, GFP fluorescence overnight; inhibition, % at 5 µM; hit rate 0.86% among 360,000;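 active = at least 50% inhibition at 5 µM, scaled per plate between neutral and stimulator controls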;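 also: PAF is a Pseudomonas aeruginosa culture filtrate used as stimulus; plate controls were PAF-stimulated DMSO wells for no effect and unstimulated DMSO wells for full effect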
# PPC1 cytotox = PPC-1 cell cytotoxicity; shares compounds with PPC-1+TRAIL kill; PPC-1 viability, ATPlite luminescence, overnight; cytotoxicity, % at 5 µM; hit rate 50% among 1,200;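 active = reconfirmed compounds whose average cytotoxicity reaches 50% or more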;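 also: 0% = DMSO-treated cells and 100% = wells holding medium but no cells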
# Active calls of the source: *; · = not tested or not shown.
SMILES,KKLEB cytotox,C8 TRAIL sens,HIF-2a block,PPC-1+TRAIL kill,iPSC survival up,CF NFkB block,PPC1 cytotox
CCOCCCNC(=O)C1CCN(S(=O)(=O)c2ccc(C)cc2)CC1,0,-16,7,-9,-2,2,-12
COc1ccc(-n2cnnc2SCC(=O)c2cc(C)n(Cc3cccs3)c2C)cc1,4,9,-37,3,-2,-3,2
O=C(Nc1ccc(N2CCOCC2)cc1)c1cn2ccccc2n1,2,81*,-1,81*,-5,0,82*
O=C(N/N=C/c1cccc2cccnc12)c1ccccc1O,0,41,7,33,0,-12,19
COc1cc(OC)c(C(=O)Nc2ccc(C(=O)c3ccccc3)cc2)cc1OC,20,-18,-53,·,0,-21,·
CCOC(=O)c1cn[nH]c1NC(=S)Nc1ccc(OC)cc1,-20,67*,-128,60*,-1,31,59*
Cc1ccccc1N=CC1=C(O)c2ccccc2C1=O,-60*,90*,-13,84*,-1,-43,82*
CCNC(=O)N1CCNC(=O)C1CC(=O)OC (configuration not stated),-4,1,15,1,1,-1,9
C/C(=N\NC(=O)c1ccc(Cl)cc1)c1cccs1,-12,75*,-64,63*,-1,-7,64*
Nc1ccc(/C=C/c2ccc3ncccc3c2)cc1,-8,47,-96,69*,0,-4,70*
CCC[C@@H](CN[C@@H](CNC)[C@H](C)CC)NCC1CCC(C(C)(C)C)CC1 (some centres not stated),-30,35,-3,·,-5,9,·
CC1(C(=O)NCc2ccc(F)cc2)Oc2ccccc2NC1=O (configuration not stated),1,-13,8,38,-1,-16,·
CC(C)(C)c1nc2scc(-c3ccc(Cl)cc3)c2c(=O)o1,10,13,-2,-5,6,-19,-2
Cn1nc(-c2ccccn2)nc2c(=O)n(C)c(=O)nc1-2,-99*,96*,71*,30,0,100*,36
COc1ccc(CNC(=O)c2noc3c2CCCCC3)cc1,3,-7,-179,3,-3,7,-12
CCCCCCCCCn1ccc(=N)cc1,-48,32,25,-5,-1,48,-9
CC1(C2CCC3C4CCC5CC6(CCC5(C)C4C(=O)CC32C)OCCO6)OCCO1 (configuration not stated),-6,-2,20,·,-2,18,·
O=C(/C=C/c1cccs1)c1ccc(N2CCOCC2)cc1,-46,76*,-181,64*,-5,13,65*
N#Cc1c(SCC(=O)N2CCCCC2)nsc1SCC(=O)N1CCCCC1,10,6,10,3,3,1,18
COCCN1C(=O)c2ccc(C(=O)NCc3cccnc3)cc2C1=O,-12,4,10,-1,-1,-3,12
CN(C)CCNC(=O)C(=O)c1c(-c2ccccc2)cc2ccccn12,-22,-12,4,18,1,-8,·
COc1ccc(-c2cc3c(nn2)-c2ccccc2C3=O)cc1,-50*,87*,14,89*,-2,-28,89*
c1ccc(CCNc2ccnc3cc4ccccc4cc23)cc1,0,33,-3,27,-3,-11,20
Clc1ccc(/C=N/Nc2nnc(Cl)c3ccccc23)cc1,-33,27,-198,22,-2,-20,·
Cc1cc(NCCCn2ccnc2)n2ncc(-c3ccccc3)c2n1,-32,77*,26,67*,-6,0,62*
SMILES,KKLEB cytotox,C8 TRAIL sens,HIF-2a block,PPC-1+TRAIL kill,iPSC survival up,CF NFkB block,PPC1 cytotox
COc1ccc2[nH]c(C(=O)O)c(CCC(=O)O)c2c1,8,-9,13,1,0,-7,14
Cc1sc2nc(C(C)(C)C)oc(=O)c2c1C,-3,7,12,-9,-2,18,1
CCOC(=O)CSc1nc(-c2ccncc2)ccc1C#N,-6,51*,-257,48,-1,-18,46
O=C(NCC1CCCO1)c1ccc2c(c1)C(=O)N(C1CCCCC1)C2=O (configuration not stated),-2,-7,4,9,-1,6,-5
CN(C)S(=O)(=O)c1cccc(COC(=O)CCNC(=O)c2ccc([N+](=O)[O-])cc2)c1,-6,-6,-2,·,0,5,·
CCn1c(O)c(/C=C2\C=NN=C2c2ccc(C)cc2)sc1=S,6,44,10,32,-2,-5,·
Cc1cccc(/C=C2\CCC(=C3SCCCS3)C2=O)c1,-64*,82*,8,78*,-3,-15,80*
CCc1ccc(/C=C2/SC(=S)N(CCC(=O)Nc3ccc(C(=O)O)cc3)C2=O)cc1,6,1,10,·,0,-1,·
Cc1ccc(C(=O)O/N=C(\N)c2ccccc2)c(Cl)c1,-32,94*,12,81*,-1,-6,80*
COc1cccc(-c2oc3c(c2C#CCCO)C(O)CCC3)c1 (configuration not stated),·,-4,-5,·,-1,·,·
COc1ccc(O)c(C(=O)CC(=O)c2ccccc2)c1,·,·,·,60*,·,·,58*
CNc1cncc(-c2ccc(F)c(F)c2)n1,2,-6,-26,·,4,3,·
CCCCN(C(=O)CSc1nnc(Nc2ccc(C)c(C)c2)s1)c1c(N)n(Cc2ccccc2)c(=O)[nH]c1=O,-12,44,-186,33,-2,14,40
O=C(CCNS(=O)(=O)c1cccc(C(F)(F)F)c1)NCc1ccco1,8,-4,16,·,0,-26,·
CC(C)CN(C(=O)COC(=O)CCc1nc2ccccc2s1)c1c(N)n(Cc2ccccc2)c(=O)[nH]c1=O,-6,-1,21,·,0,3,·
O=C(Nc1nccs1)c1cnccn1,-32,-2,-33,8,-1,18,8
Cc1ccc(C(=O)Nc2cc(C)c(OCC(=O)N3CCOCC3)c(C)c2)cc1,-23,83*,-173,79*,-7,8,79*
CC(=O)N1CCN(c2ccccc2NC(=O)COc2ccc(Cl)cc2Cl)CC1,-7,-2,3,7,0,14,10
CCOC(=O)N1CCC(Nc2c(-c3ccccc3)c(=O)c2=O)CC1,4,36,19,4,0,0,·
